Screens deposited in PubChem BioAssay by National Center for Advancing Translational Sciences (NCATS).
SARS PLpro yeast = inhibitors of SARS-CoV papain-like protease in yeast; S. cerevisiae expressing SARS-CoV PLpro, growth rescue; Potency, µM (top dose mostly 32.9 µM), for the others: top-dose activity, positive = growth rescue, actives largely listed as activators; hit rate 0.19% among 330,000; AID 485353; further: 0% is about no effect; nearly all actives have a fitted effect of over 55% in size
Pf growth 96h = P. falciparum growth inhibition at 96 hours. P. falciparum luciferase reporter growth, 96 h. Potency, µM (top dose mostly 28.7 µM), without a hit: top-dose activity change, negative = inhibition, hits mostly inhibitors. hit rate 6.9% among 320,000; active means well fitted inhibition curve with a large enough effect; inconclusive means small, poorly fitted or top-dose-only effect, or another doubt; inactive means no such curve, though single readings can be large or run the other way; further: on the % scale 0 is the no-effect control and ±100 the full control effect
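Erythrocytes infected with luciferase-expressing P. falciparum were dispensed at 2% hematocrit and 0.05% parasitemia (final), then incubated with compounds 96 hours at 37 C in 5% CO2. Luminescence after detection reagent addition reported growth.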
NS1 function inh = influenza NS1 inhibition; Potency, µM (titrated, usually from 46.1 µM), without a hit: at the top dose activity, positive = more growth; hit rate 0.4% among 270,000; AID 2326; further: actives are rising curves; nearly all actives have a fitted effect of over 50% in size
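Compounds were scored for reversing the slow growth caused by influenza A NS1 in S. cerevisiae, measured by optical density at 600 nm. Assay medium contained 2% galactose at pH 6.0; NS1-free yeast of the same strain were the positive control.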
Pf growth 48h = P. falciparum growth inhibition at 48 hours (one generation) | P. falciparum luciferase growth in erythrocytes, 48 h | hit rate 5.9% among 310,000 | Potency, µM (titrated, usually from 28.7 µM), for the others: top-dose activity change, negative = inhibition, hits mostly inhibitors | AID 504832; active means well fitted inhibition curve with a large enough effect; inconclusive means small, poorly fitted or top-dose-only effect, or another doubt; inactive means no such curve, though single readings can be large or run the other way; further: on the % scale 0 is the no-effect control and ±100 the full control effect
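Compounds are pin-transferred into medium, infected erythrocytes (2% hematocrit, 0.1% parasitemia final) are added, and plates sit one parasite generation at 37 C in 5% CO2. Detection reagent is then added and luminescence measured.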
* marks the source's active call; other numbers are inactive results; ? = inconclusive; nt = no result given. Sampled rows, rich in hits. Any-hit rate of the full collection: about 10%. Unless noted, the call rests on the fitted dose curve. Potency means the concentration at half of the fitted maximal effect.

SMILES	SARS PLpro yeast	Pf growth 96h	NS1 function inh	Pf growth 48h
N=C(N)n1cc(/C=N\N=C(N)N)cn1	nt	nt	3%	nt
Clc1ccccc1-c1nnc2n1CCCCC2	1%	16%	2%	34%
Cc1nc2c3ccccc3nc(NNC(=O)CCC(=O)NC(C)C)n2n1	2%	6.6µM*	?	32%
CCc1ccccc1NC(=O)N1CCC(NC(=O)C(Cc2ccccc2)NC(C)=O)CC1 (stereo unspecified)	-1%	1%	3%	-15%
C1=C(CCNCC2CCCCC2)CCCC1	-2%	-103%	-1%	nt
COc1ccccc1OCC(=O)Nc1ccncc1	0%	0.52µM*	-4%	53%
O=C(Nc1ccc(Cc2ccc(NC(=O)C3CC3)c(O)c2)cc1O)C1CC1	2%	10µM*	?	4%
Cc1cccc(-c2ncc(CN3CCN(C4CCCC4)C(CCO)C3)cn2)c1 (stereo unspecified)	0%	16%	0%	12%
CCOC(=O)c1sc2c(c1C)c(=O)n(Cc1ccccc1)c(=O)n2CCN(C)C	2%	2.1µM*	-1%	?
COc1ccc(S(=O)(=O)N2CCCCC2)cc1NC(=O)Cc1sc(C)nc1-c1ccc(F)cc1	0%	?	nt	12µM*
COc1cc(C(=O)Oc2cccnc2)cc(OC)c1OC	-6%	-15%	-14%	-11%
Cc1ccc(C)c(NS(=O)(=O)c2ccc(NC(=O)c3ccco3)cc2)c1	?	12µM*	-10%	10µM*
O=S(=O)(NCC1CCN(c2ccc(S(=O)(=O)N3CCOCC3)cc2)CC1)c1ccc(F)cc1	4%	18%	-3%	?
CCN(CC)CCn1c2c(c(SCC(=O)Nc3ccc(C)c(F)c3)nc1=O)CCCC2	1%	?	nt	7.4µM*
CCCC[n+]1c(-c2ccc(Cl)cc2Cl)csc1Nc1ccccc1	-71%	1.7µM*	-27%	3.7µM*
Cc1cccc(C)c1NC(=O)CN(C)C(C)C(=O)Nc1ccccc1-c1ccccc1 (stereo unspecified)	-3%	?	nt	?
C/C(C[n+]1ccccc1)=N\N=C(N)N	nt	nt	-6%	nt
O=C(C1CC(=O)N(c2ccc(Cl)cc2)C1)N1CCCCCC1 (stereo unspecified)	0%	47%	0%	4%
Cc1cccc(OCCn2c(=O)sc3ccccc32)c1	-3%	-9%	-18%	49%
O=C1C(=O)c2ccccc2C(O)=C1C(CCc1ccccc1)C1=C(O)c2ccccc2C(=O)C1=O	nt	nt	-38%	nt
CCOc1ccccc1-c1nnc(SCC(=O)NC2(C#N)CCCC2)o1	2%	9.3µM*	nt	?
O=C1C=C(c2ccccc2Oc2ccccc2)C[C@@H](c2ccc3c(c2)OCO3)C1	3%	?	nt	3.7µM*
O=C(O)CCCCCN1C(=O)C(O)=C(C(=O)/C=C/c2ccccc2)C1c1ccccc1[N+](=O)[O-] (stereo unspecified)	-1%	9.3µM*	0%	33%
CC(C)=CCN1CCN(Cc2cnc(N3CCCC3)s2)CC1CCO (stereo unspecified)	0%	-2%	4%	-1%
CC1(C)CC(=O)C(C2C3=C(CC(C)(C)CC3=O)Oc3c(Br)cc(Br)cc32)=C(O)C1 (stereo unspecified)	-1%	0%	9%	19%
SMILES	SARS PLpro yeast	Pf growth 96h	NS1 function inh	Pf growth 48h
Cc1c(NS(=O)(=O)c2ccc3c(c2)NC(=O)CC(=O)N3)cccc1[N+](=O)[O-]	-1%	15µM*	-5%	12%
CC12COC3(C(=O)Nc4ccccc4)CC1CCC32C (stereo unspecified)	-1%	20%	-5%	45%
CCN1CCN(CC(O)COC(c2ccccc2)c2ccccc2C)CC1 (stereo unspecified)	0%	-33%	2%	0%
CCCc1ccc(OCC(O)CN2CCN(c3ccccn3)CC2)cc1 (stereo unspecified)	0%	1%	-24%	8%
COc1ccccc1NC(=O)CCn1cnc2ccccc2c1=O	-3%	38%	nt	5%
COc1ccc(CN2CCN(CCCc3ccccc3)C(CCO)C2)c(O)c1 (stereo unspecified)	3%	2.9µM*	-15%	?
Cc1ccc(S(=O)(=O)N2CCN(C(=S)NCCc3ccccc3)CC2)cc1	4%	7.4µM*	nt	?
CC(=O)Nc1ccc(CNc2ncnc3ccc(-c4c(C)noc4C)cc23)cc1	-4%	?	nt	?
CC(C(O)c1ccc(O)cc1)N1CCC(Cc2ccccc2)CC1 (stereo unspecified)	0%	?	-18%	2.1µM*
O=C(NC1CC1)C1CC(=O)N(c2cccc(Cl)c2Cl)C1 (stereo unspecified)	-2%	-10%	-10%	-15%
COc1ccc(CN2CCC(n3nccc3NC(=O)c3ccc4c(c3)OCO4)CC2)cc1C	0%	58%	6%	12µM*
COc1ccc(NC(=O)c2nc[nH]c2C(=O)NCCCCCNC(=O)OC(C)(C)C)cc1	5%	31%	nt	3%
Cc1ccc(Cc2nnc3n(-c4ccccc4)nc(C(=O)c4ccccc4)n3c2=O)cc1	7%	13µM*	3%	13µM*
COc1ccc(C(=O)NCc2cc(C)nc3ccccc23)cc1	21%	11%	?	11%
S=C(NNc1ccnc2cc(Cl)ccc12)Nc1ccc(Cl)cc1Cl	-1%	0.74µM*	-11%	1.9µM*
Cn1c(C(=O)N2CCN(Cc3ccc4c(c3)OCO4)CC2)cc2c(=O)n(C)c3ccccc3c21	3%	1.9µM*	-40%	nt
Cc1c(NC(=O)C(C)N2C(=O)C3C4C=CC(C4)C3C2=O)c(=O)n(-c2ccccc2)n1C (stereo unspecified)	8%	4%	0%	nt
O=C(COc1ccc(Br)cc1Cl)NC1CCCCC1	1%	218%	0%	191%
Cc1ccc(C(=O)c2cc(Br)ccc2N)cc1	-5%	1.7µM*	nt	35%
COC(=O)C/C=N/N=C1/NC(=O)/C(=C/C(=O)O)S1	1%	9.3µM*	-1%	?
Cc1ccc(C2=NNC(c3ccc(Cl)cc3)=Nc3ccccc32)o1	-1%	10µM*	?	10µM*
CC(=O)OCCCN1C(=O)c2ccc(Br)cc2C1=O	1%	12%	-8%	1%
COc1cc2ncnc(NCCCN3CCOCC3)c2cc1OC	1%	?	-2%	?
COc1cc(Cl)c(C)cc1NC(=O)CNC(=O)Cn1cnc2ccccc2c1=O	-2%	?	8%	31%
Cc1cc(NC(=O)CCC(=O)N(Cc2ccco2)C2(C(=O)NC3CCCCC3)CCCCC2)no1	-1%	1.3µM*	0%	-25%
